Source: PubChem BioAssay (Tox21)
Records with an inconclusive call do not appear. The source made the active and inactive calls. The call rests on the fitted dose curve.

What was measured:
[1] = target: Acetylcholinesterase (Homo sapiens) (UniProt P22303); test: Acetylcholinesterase (AChE) small molecule antagonists: colormetric cell-based qHTS assay (AID 1347395); further: nearly all actives have a fitted effect of over 30% in size
Summary of the method: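 Colorimetric readout: DTNB quantifies thiocholine from acetylthiocholine hydrolysed by endogenous AChE of SH-SY5Y cells (2,000/well, plated overnight). Compound pretreatment 30 min, substrate incubation 90 min, both 37 C.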

[2] = target: Acetylcholinesterase (Homo sapiens) (UniProt P22303); test: Acetylcholinesterase (AChE) small molecule antagonists: enzyme-based qHTS assay (AID 1347397); conditions: Potency: AChE enzyme activity inhibition; outcome: AChE enzyme activity inhibition; further: nearly all actives have a fitted effect of over 55% in size
Summary of the method: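 First, recombinant human AChE (50 mU/mL as dispensed) received test compound or DMSO. Second, plates stood 30 min at room temperature. Third, DTNB and acetylthiocholine were added, followed by 10 min at room temperature and colorimetric detection.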

[3] = target: Acetylcholinesterase (Homo sapiens) (UniProt P22303); test: Acetylcholinesterase (AChE) small molecule antagonists: fluorescence cell-based qHTS assay (AID 1347398); conditions: Potency: AChE activity; outcome: AChE activity; further: nearly all actives have a fitted effect of over 50% in size
Summary of the method: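 Homogeneous quantitative HTS format. SH-SY5Y cells seeded at 2,000 per well settle overnight at 37 C. Compound pretreatment runs 30 min (37 C, 5% CO2); substrate/probe mix then reacts 40 min at RT before reading 490/520 nm.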

[4] = target: Acetylcholinesterase (Homo sapiens) (UniProt P22303); test: Acetylcholinesterase (AChE) small molecule antagonists: enzyme-based qHTS assay with human liver microsomes (AID 1347399); conditions: Potency: qHTS inhibition; outcome: qHTS inhibition; further: nearly all actives have a fitted effect of over 60% in size
Summary of the method: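 Recombinant human AChE (50 mU/mL in the enzyme mix) and human liver microsomes (0.25 mg/mL final) were preincubated with compound and NADPH (0.25 mg/mL final) for 30 min at 37 C. Acetylthiocholine/DTNB was then added; thiocholine was read colorimetrically after 10 min at room temperature.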

Measured: Potency

Chain of Acetylcholinesterase (Homo sapiens) (P22303 whole entry, looked up): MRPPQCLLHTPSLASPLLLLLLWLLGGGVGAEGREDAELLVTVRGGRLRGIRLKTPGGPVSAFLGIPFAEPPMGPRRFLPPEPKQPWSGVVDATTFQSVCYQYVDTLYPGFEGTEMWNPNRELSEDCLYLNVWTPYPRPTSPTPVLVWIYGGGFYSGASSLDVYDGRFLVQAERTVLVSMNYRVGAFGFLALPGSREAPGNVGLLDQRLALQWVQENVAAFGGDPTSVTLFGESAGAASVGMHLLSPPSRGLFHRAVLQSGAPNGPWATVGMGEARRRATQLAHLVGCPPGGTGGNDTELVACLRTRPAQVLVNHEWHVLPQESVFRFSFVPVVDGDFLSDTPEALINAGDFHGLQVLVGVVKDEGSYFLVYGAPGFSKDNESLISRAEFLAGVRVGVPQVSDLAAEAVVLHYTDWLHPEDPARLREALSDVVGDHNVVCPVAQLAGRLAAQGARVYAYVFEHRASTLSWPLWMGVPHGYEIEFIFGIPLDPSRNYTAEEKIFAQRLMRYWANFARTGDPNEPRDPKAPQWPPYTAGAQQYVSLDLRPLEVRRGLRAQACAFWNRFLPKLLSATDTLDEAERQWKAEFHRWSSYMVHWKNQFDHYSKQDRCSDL

CCCCC1C(=O)N(c2ccccc2)N(c2ccc(O)cc2)C1=O (stereo not given)
inactive: [1] | [2] | [3] | [4]

CCC1=C(C)CN(C(=O)NCCc2ccc(S(=O)(=O)NC(=O)NC3CCC(C)CC3)cc2)C1=O (stereo not given)
inactive: [1] | [2] | [3] | [4]

CCCCC/C=C/CC1CC(=O)OC1=O (stereo not given)
inactive: [1] | [2] | [3] | [4]

C=C(C)C(=O)OCCC(F)(F)C(F)(F)C(F)(F)C(F)(F)C(F)(F)C(F)(F)F
inactive: [1] | [2] | [3] | [4]

COc1ccc(C(=O)c2ccc(OC)cc2O)c(O)c1
inactive: [1] | [2] | [3] | [4]

COc1cc(C)ccc1C(C)C
inactive: [1] | [2] | [3] | [4]

CC12CC3CC(C)(C1)CC(N)(C3)C2
inactive: [1] | [2] | [3] | [4]

CC(=O)c1cccc([N+](=O)[O-])c1
inactive: [1] | [2] | [3] | [4]

CCOc1ccccc1O[C@H](c1ccccc1)[C@H]1CNCCO1
inactive: [1] | [2] | [3] | [4]

C1C2OC2C2C1C1CC2C2OC12 (stereo not given)
inactive: [1] | [2] | [3] | [4]

Nc1c(Br)cc([N+](=O)[O-])cc1Br
inactive: [1] | [2] | [3] | [4]

CNC(=O)C(c1ccccc1)c1ccccc1
inactive: [1] | [2] | [3] | [4]

CC/C=C\CCCCO
inactive: [1] | [2] | [3] | [4]

O=C1C=CCCC1
inactive: [1] | [2] | [3] | [4]

CO[Si](C)(OC)c1ccccc1
inactive: [1] | [2] | [3] | [4]
